PubChem BioAssay (NCI)
This is part of a sample that, as a whole, favours compounds with a hit. Of some 83,000 tested, about 20% had one in any assay.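 Method: cells in 96-well plates; compound added at one concentration; 48 h incubation; percent growth measured; values under 10 scored active.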 Unmarked numbers belong to inactive results. Calls of active or inactive are those of the source.

What was measured:
Test in all cases: NCI-60 one-dose screen, 48 h (100 = growth as untreated, 0 = no growth, -100 = all killed)
Settings in all cases: 10 µM unless noted
[1] = system: SK-MEL-2 melanoma
[2] = system: EKVX NSCLC
[3] = system: SN12C renal
[4] = system: UO-31 renal
[5] = system: TK-10 renal
[6] = system: ACHN renal
[7] = system: CAKI-1 renal
[8] = system: A498 renal
[9] = system: CCRF-CEM leukemia
[10] = system: MOLT-4 leukemia
[11] = system: SR leukemia
[12] = system: RPMI-8226 leukemia
[13] = system: OVCAR-8 ovarian
[14] = system: OVCAR-5 ovarian
[15] = system: OVCAR-4 ovarian
[16] = system: SK-OV-3 ovarian
[17] = system: IGROV1 ovarian
[18] = system: OVCAR-3 ovarian
[19] = system: HS 578T breast
[20] = system: NCI/ADR-RES ovarian

## CCOC(=O)C(=O)/C(=C\c1ccc(Cl)cc1)C(=O)N1C(=S)NC(=O)C1CC(C)C (stereo not given)
[1]
  growth: 112%
[2]
  growth: 91%
[3]
  growth: 96.9%
[4]
  growth: 86.1%
[5]
  growth: 135%
[6]
  growth: 99.5%
[7]
  growth: 91.3%
[8]
  growth: 102%
[9]
  growth: 91.2%
[10]
  growth: 98.4%
[11]
  growth: 105%
[12]
  growth: 93.2%
[13]
  growth: 103%
[14]
  growth: 98.6%
[15]
  growth: 98.2%
[16]
  growth: 108%
[17]
  growth: 95.2%
[18]
  growth: 111%
[19]
  growth: 106%
[20]
  growth: 101%

## Cc1cc(C(NC(=O)CCCCCNc2cccc3c2C(=O)N(C2CCC(=O)NC2=O)C3=O)c2ccc3c(c2)OC(F)(F)O3)c(O)c2ncccc12 (stereo not given)
[1]
  growth: 62.6%
[2]
  growth: 71.3%
[3]
  growth: 49.9%
[4]
  growth: 77.2%
[5]
  growth: 93.8%
[6]
  growth: 63.5%
[7]
  growth: 50%
[8]
  growth: 95.1%
[9]
  growth: 38.6%
[10]
  growth: 42.5%
[11]
  growth: 26.2%
[12]
  growth: 34.7%
[13]
  growth: 38.6%
[14]
  growth: 73.2%
[15]
  growth: 73.1%
[16]
  growth: 109%
[17]
  growth: 37.5%
[18]
  growth: 38.3%
[19]
  growth: 37.7%
[20]
  growth: 104%

## CN1CCN(Cc2ccc(NC(=O)c3cncc(C#Cc4cnc5ccc(N6CCN(C)CC6)nn45)c3)cc2C(F)(F)F)CC1
[1]
  growth: 56.4%
[2]
  growth: -84.9% (active)
[3]
  growth: 15.7%
[4]
  growth: 20.1%
[5]
  growth: 59%
[6]
  growth: -98.1% (active)
[7]
  growth: -95.3% (active)
[8]
  growth: 43.7%
[9]
  growth: -2.14% (active)
[10]
  growth: -26.2% (active)
[11]
  growth: -52.2% (active)
[12]
  growth: -13.9% (active)
[13]
  growth: -81.8% (active)
[14]
  growth: 61.4%
[15]
  growth: 10.9%
[16]
  growth: 92%
[17]
  growth: -37.2% (active)
[18]
  growth: -76.9% (active)
[19]
  growth: -23.1% (active)
[20]
  growth: -31.3% (active)

## COc1ccc(-c2nc(C(Cl)Cl)nc3cc(-c4ccccc4)nn23)cc1
[1]
  growth: 77.4%
[2]
  growth: -3.98% (active)
[3]
  growth: 29.1%
[4]
  growth: 25.7%
[5]
  growth: 33.1%
[6]
  growth: -55.3% (active)
[7]
  growth: -14.5% (active)
[8]
  growth: -33.4% (active)
[9]
  growth: 18.2%
[10]
  growth: 4.01% (active)
[11]
  growth: 4.09% (active)
[12]
  growth: 14.9%
[13]
  growth: -34.3% (active)
[14]
  growth: -12.9% (active)
[15]
  growth: -15.3% (active)
[16]
  growth: -29.7% (active)
[17]
  growth: 2.02% (active)
[18]
  growth: -33.9% (active)
[19]
  growth: -6.94% (active)
[20]
  growth: 9.82% (active)

## NS(=O)(=O)c1ccc(-n2cc(CN3CCCCC3)nn2)cc1
[1]
  growth: 109%
[2]
  growth: 101%
[3]
  growth: 100%
[4]
  growth: 82.2%
[5]
  growth: 102%
[6]
  growth: 107%
[7]
  growth: 92.6%
[8]
  growth: 93.6%
[9]
  growth: 108%
[10]
  growth: 98.5%
[11]
  growth: 93.7%
[12]
  growth: 107%
[13]
  growth: 105%
[14]
  growth: 105%
[15]
  growth: 105%
[16]
  growth: 122%
[17]
  growth: 104%
[18]
  growth: 113%
[19]
  growth: 100%
[20]
  growth: 109%

## CC(=O)N(C)C1CCc2c(sc(NC(=O)c3ccc(C(C)(C)C)cc3)c2C(N)=O)C1 (stereo not given)
[1]
  growth: 103%
[2]
  growth: 75.5%
[3]
  growth: 71.1%
[4]
  growth: 89%
[5]
  growth: 106%
[6]
  growth: 97.7%
[7]
  growth: 64.8%
[8]
  growth: 80%
[9]
  growth: 69.3%
[10]
  growth: 75.2%
[11]
  growth: 9.43% (active)
[12]
  growth: 81.2%
[13]
  growth: 73.8%
[14]
  growth: 78.9%
[15]
  growth: 41.7%
[16]
  growth: 108%
[17]
  growth: 100%
[18]
  growth: 83.7%
[19]
  growth: 38.9%
[20]
  growth: 79.6%

## C#Cc1nc(/C=C/C(=O)c2nccn2C)cs1
[1]
  growth: 18.6%
[2]
  growth: -59.4% (active)
[3]
  growth: -47.2% (active)
[4]
  growth: -80.7% (active)
[5]
  growth: -18.8% (active)
[6]
  growth: -94% (active)
[7]
  growth: -55.7% (active)
[8]
  growth: -88.1% (active)
[9]
  growth: -21.6% (active)
[10]
  growth: -31.2% (active)
[11]
  growth: -40.8% (active)
[12]
  growth: -39.9% (active)
[13]
  growth: 27.1%
[14]
  growth: -87.4% (active)
[15]
  growth: 33.7%
[16]
  growth: -59.7% (active)
[17]
  growth: -59.1% (active)
[18]
  growth: -64.4% (active)
[19]
  growth: -6.46% (active)
[20]
  growth: -26.1% (active)

## N/C(=N\C(N)=N\c1nc2ccccc2s1)c1cccc(F)c1
[1]
  growth: 98% [5 µM]
[2]
  growth: 81.4% [5 µM]
[3]
  growth: 76.9% [5 µM]
[4]
  growth: 82.8% [5 µM]
[5]
  growth: 187% [5 µM]
[6]
  growth: 85.9% [5 µM]
[7]
  growth: 84% [5 µM]
[8]
  growth: 97.1% [5 µM]
[9]
  growth: 93.9% [5 µM]
[10]
  growth: 84.9% [5 µM]
[11]
  growth: 48.4% [5 µM]
[12]
  growth: 84.4% [5 µM]
[13]
  growth: 98.9% [5 µM]
[14]
  growth: 102% [5 µM]
[15]
  growth: 133% [5 µM]
[16]
  growth: 93.9% [5 µM]
[17]
  growth: 68.4% [5 µM]
[18]
  growth: 101% [5 µM]
[19]
  growth: 93.7% [5 µM]
[20]
  growth: 86.3% [5 µM]
